Results reported in publication PMC4336329 (PLoS ONE, 2015).
Hit rate of the full screen: of about 310,000 compounds, about 14,000 (4.5%) showed an effect of 50% or more. Effects have a minus sign here. This is one part of a sample in which strong results are shown more often than they occur.

Target: human ether-à-go-go-related gene (hERG) potassium channel (human, UniProt Q12809)
Test: primary screen, population patch clamp on CHO cells stably expressing hERG; higher = less effect of the substance
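Also: peak tail current of the secondary pulse compared with the same well before compound.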

human ether-à-go-go-related gene (hERG) potassium channel, sequence (Q12809 whole entry, looked up): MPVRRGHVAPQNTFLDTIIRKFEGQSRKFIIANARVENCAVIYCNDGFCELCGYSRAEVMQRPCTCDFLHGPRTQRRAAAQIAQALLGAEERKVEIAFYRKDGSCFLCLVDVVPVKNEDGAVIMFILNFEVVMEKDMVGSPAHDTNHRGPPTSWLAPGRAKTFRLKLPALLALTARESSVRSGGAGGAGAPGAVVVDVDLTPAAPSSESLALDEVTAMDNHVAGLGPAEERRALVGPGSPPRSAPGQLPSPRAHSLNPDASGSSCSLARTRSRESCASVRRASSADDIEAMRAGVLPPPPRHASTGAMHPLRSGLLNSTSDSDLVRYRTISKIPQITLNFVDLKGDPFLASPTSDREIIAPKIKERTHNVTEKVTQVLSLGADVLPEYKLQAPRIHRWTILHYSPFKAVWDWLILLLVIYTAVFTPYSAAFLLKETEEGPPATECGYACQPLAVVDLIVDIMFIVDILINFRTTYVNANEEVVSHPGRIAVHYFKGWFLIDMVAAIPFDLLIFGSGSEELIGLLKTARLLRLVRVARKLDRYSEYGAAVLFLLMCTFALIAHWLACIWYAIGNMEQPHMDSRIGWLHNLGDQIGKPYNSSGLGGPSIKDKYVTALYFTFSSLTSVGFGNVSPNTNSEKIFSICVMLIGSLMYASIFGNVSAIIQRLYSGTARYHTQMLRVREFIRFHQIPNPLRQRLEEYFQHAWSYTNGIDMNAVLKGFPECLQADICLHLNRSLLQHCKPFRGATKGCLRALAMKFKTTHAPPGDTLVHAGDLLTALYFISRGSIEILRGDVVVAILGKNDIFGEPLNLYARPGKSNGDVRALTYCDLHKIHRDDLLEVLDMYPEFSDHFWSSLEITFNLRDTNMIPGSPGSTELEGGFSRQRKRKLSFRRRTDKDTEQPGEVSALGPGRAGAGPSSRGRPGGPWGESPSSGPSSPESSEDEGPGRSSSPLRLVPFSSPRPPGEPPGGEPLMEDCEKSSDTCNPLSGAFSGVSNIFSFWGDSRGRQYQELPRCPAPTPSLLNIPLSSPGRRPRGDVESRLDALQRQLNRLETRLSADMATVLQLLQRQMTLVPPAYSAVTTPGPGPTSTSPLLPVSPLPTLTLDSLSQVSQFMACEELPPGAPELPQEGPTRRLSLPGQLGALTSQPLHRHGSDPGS

SMILES | hERG current change (%, negative = inhibition) at 10uM [%]
Cc1ccc2nc(N(CCCN(C)C)C(=O)c3cc4ccccc4oc3=O)sc2c1.Cl | -33.7
CCOC(=O)c1cc2c(=O)n3ccccc3nc2n(C(C)C)c1=NC(=O)c1c(-c2c(F)cccc2Cl)noc1C | 2.48
O=S(=O)(c1ccccc1)c1nc(-c2ccc(F)cc2)oc1NCC1CCCO1 (stereo not shown) | -34.6
O=C(c1ccc(Sc2ccc(F)cc2)c([N+](=O)[O-])c1)N1CCOCC1 | -18.5
CC(C)Cn1c(N)c(C(=O)COC(=O)CCc2nc3ccccc3c(=O)[nH]2)c(=O)n(C)c1=O | -36
Cc1ccc(C2(C)NC(=O)N(CC(=O)N3CCN(S(=O)(=O)c4cccs4)CC3)C2=O)cc1 (stereo not shown) | -31.9
CC(=O)Nc1ccc(/C=C/C(=O)c2ccc3c(c2)OCCO3)cc1 | -0.901
COc1ccc(O)c(/C=N/NC(=O)c2ccc(OCc3cccc(Br)c3)cc2)c1 | 9.95
Cc1nc(N2CCN(Cc3nc4ccccc4[nH]3)CC2)c2oc3ccccc3c2n1 | -52.1
C=CCOC(=O)C1=C(C)NC(SCC(=O)N(CC)CC)=C(C#N)C1c1ccco1 (stereo not shown) | -51.3
Cc1cc(C)n(-c2nc(SCC(=O)N3CCCC3)c3c4c(sc3n2)CCCC4)n1 | -9.29
CCCN(CCC)C(=O)c1oc2ccccc2c1NC(=O)Cc1cccc(OC)c1 | 4.67
COc1cc(OC)c(CN2CCC(Cc3ccccc3)CC2)cc1Br | -70.9
Fc1ccc(-c2nn(-c3ccccc3)cc2CNCc2ccccc2)cc1 | 1.75
Cc1cccc(-n2cc(CN3CCCN(C=O)CC3)c(-c3cccc(F)c3)n2)c1 | -10.8
COc1cc(NC(=O)COC(=O)CCCC2=NS(=O)(=O)c3ccccc3N2)cc(OC)c1 | 14.4
COc1ccc(CN2CCN(Cc3cccc(Oc4ccccc4)c3)CC2)c(OC)c1OC.O=C(O)C(=O)O | -58
Cc1noc(C)c1CSc1nnc(C)c(=O)[nH]1 | 7.14
Cc1ccc(NC(=O)CN(C)C(=O)c2ccc(Cl)c([N+](=O)[O-])c2)cc1 | -52.1
CC(c1ccco1)N(C(=O)COc1ccc(Cl)cc1)c1ccccn1 (stereo not shown) | -12.7
O=C(C1CCN(c2ncnc3c2nc2n3CCCCC2)CC1)N1CCCCC1 | 16
COc1ccc(NC(=O)c2cncn2-c2ccccc2)cc1 | 13.7
CCC(C)C(NC(=O)CCCNC(=O)CCC(=O)OC1O[C@H]2OC3(C)CC[C@H]4[C@H](C)CCC(C1C)C24OO3)C(=O)O (stereo partly shown) | 4.12

SMILES | hERG current change (%, negative = inhibition) at 10uM [%]
COc1ccc(CCNC/C=C/c2ccccc2)cc1.Cl | -51.4
CCCn1ncc(CN2CCC(N3CCC(C(=O)N4CCOCC4)CC3)CC2)c1C | 14.4
Cc1cc(Cn2ccnc2)c(C)c([N+](=O)[O-])c1Cn1ccnc1 | -7.19
CCN(Cc1cnn(C)c1)C(=O)c1ccc(OC2CCN(S(=O)(=O)N(C)C)CC2)cc1 | 19.1
CCn1c(SCc2cccc(C)c2)nnc1-c1ccccc1 | -32.9
CCCCc1n[nH]c2c1/C(=N/O)CC(c1ccccc1)C2 (stereo not shown) | 8.46
O=C(COC(=O)CSc1ccc([N+](=O)[O-])cc1)NCC1CCCO1 (stereo not shown) | 12.3
CCC(=O)Nc1ccc(N2CCN(C(=O)c3cccs3)CC2)cc1 | -7.15
CC(=O)N1CCN(Cc2nc3cc(NC(=O)c4ccccc4C)ccc3n2C)CC1 | 10.2
COC(=O)CSc1nnc(COc2cccc3ccccc23)o1 | 13.6
Cc1cccc(OCC(O)CN2C(C)(C)CC(O)CC2(C)C)c1 (stereo not shown) | -33.2
Cc1ccc(CN2CC(C(=O)N(C)CC(=O)Nc3cccc(F)c3)CC2=O)cc1 (stereo not shown) | -7.16
O=C(CCCn1c(=O)[nH]c2ccsc2c1=O)NCc1cccs1 | 4.11
CCOC(=O)c1cn(CC)c2cc(F)c(F)cc2c1=O | 3.48
COc1cccc(/C=C2\SC(=S)N(CCC(=O)NNC(=O)c3ccccc3OC)C2=O)c1 | 18.5
COc1ccc(NC(=O)CN2CCN(C(=S)NC3CCCC3)CC2)cc1 | -39.1
COc1ccccc1N1CCN(C(=O)Cn2ncc3c([nH]c4ccccc43)c2=O)CC1 | 4.74
Cc1cc(C)cc(C(=O)N(C)C2CCCN(Cc3ccccc3F)C2)c1 (stereo not shown) | -13
O=C1N=C(N2CCN(c3ccccc3)CC2)S/C1=C/c1cccs1 | -49.3
Cc1nc2c(-c3ccc(F)cc3)c(C)nn2c(C)c1CCC(=O)Nc1ccccc1 | 0.666
Cc1cccc(NC(=O)c2ccc(CN3CCN(Cc4ccccc4)CC3)cc2)c1 | -80.3
NC(=O)CC(NC(=O)Cc1ccc(Br)cc1)c1ccc(NCc2ccc(F)c(F)c2)c([N+](=O)[O-])c1 (stereo not shown) | -1.71
NC(=O)C1CCN(Cc2nc3cc(Cl)ccc3c(=O)[nH]2)CC1 | 5.22

SMILES | hERG current change (%, negative = inhibition) at 10uM [%]
O=C(c1ccco1)N1CCN(C(=O)C2CCCN(S(=O)(=O)Cc3ccccc3)C2)CC1 (stereo not shown) | -35.4
COc1cc(NC(=O)COC(=O)/C=C/c2ccc(Cl)cc2Cl)cc(OC)c1 | 5.23
CCOC(=O)C1CCCN(C(=O)c2sc3nc(-c4ccccc4)cn3c2C)C1 (stereo not shown) | -59.8
O=C(CCCn1cnc([N+](=O)[O-])n1)Nc1cccc(O)c1 | 9.95
COc1ccc(S(=O)(=O)Cc2ccc(C(=O)NCCc3cc(OC)ccc3OC)o2)cc1 | -39.6
COc1ccccc1NC(=O)CCCCC(=O)Nc1ccccc1OC | 7.88
Cn1c(SCC(=O)Nc2ccccc2[N+](=O)[O-])nnc1C(F)(F)F | -3.31
CC(C)C[C@H](NC(=O)NCCC1=CCCCC1)C(=O)O | -4.82
COC(=O)c1cc(Br)c(=O)n(Cc2ccncc2)c1 | -1.41
Nc1nc(SCC(=O)NCCCN2CCOCC2)nc2sc3c(c12)CCC3 | -9.2
COC(=O)c1[nH]c2ccc(C)cc2c1NC(=O)CN1CCN(c2ccccc2)CC1 | -13.7
COc1ccccc1NC(=O)Nc1nc(CC(=O)NCc2cccnc2)cs1 | -13.3
CN(CCOc1ccc(Cl)cc1)C(=O)C1CCN(C(=O)c2ccc(F)cc2)CC1 | -69.9
COc1cc(CN2CCCC(CCC(=O)NCc3ccc(C)o3)C2)cc2c1OCO2 (stereo not shown) | -59.9
Br.C1=C(c2cccc3ccccc23)N2CCN=C2S1 | -34.5
Cc1ccc(C(=O)N2CCN(C34CC5CC(CC(C5)C3)C4)CC2)o1 | -29.4
CCOc1ccccc1C(=O)NCC(=O)N(C)Cc1cccnc1 | -3.07
O=C1CCN(CCc2ccccc2)CCN1CCO | -4.16
COc1ccccc1-c1cc2nc(C)c(CCC(=O)NCc3ccco3)c(C)n2n1 | -43.1
CCc1nccn1CCC(=O)N1CCc2c([nH]c3ccccc23)C1CC(C)C (stereo not shown) | -53.9
Cc1ccc(S(=O)(=O)N(Cc2ccccc2)c2ccccc2C(=O)NCc2cccnc2)cc1 | -33.2
COC(=O)c1cc(S(=O)(=O)NCC2CCN(CCc3ccc(OC)cc3)CC2)c[nH]1 | -67
COc1ccc(CN(C)C(=O)c2cc(S(=O)(=O)N3CCOCC3)ccc2N2CCCC2)cc1 | -35.2

SMILES | hERG current change (%, negative = inhibition) at 10uM [%]
CN(CC(=O)Nc1ccccc1Cl)CC(=O)Nc1sc2c(c1C(N)=O)CCC2 | -66.2
Cc1cc(N2CCCCCC2)nc2ccccc12.O=C(O)C(=O)O | -56.1
Cl.c1ccc2c(c1)oc1c(NCCCn3ccnc3)ncnc12 | -58.7
CC(CN1CCCCC1)C(=O)NNC(=O)C12CC3CC(CC(C3)C1)C2 (stereo not shown) | 3.74
COc1cc(C)c(CNc2ccc(OC)c(OC)c2)cc1C | 7.7
O=C(COc1ccccc1)N1CCN(C/C=C/c2ccccc2)CC1 | -58.1
CC1CCN(c2oc(-c3ccco3)nc2S(=O)(=O)c2ccccc2)CC1 | -6.14
CN(C)C(=O)c1cc2cc(Br)ccc2s1 | -3.77
CSc1ccc(CN2CCN(c3ccccc3C)CC2)cc1.O=C(O)C(=O)O | -54.5
Cc1cnc(-c2nnc(N(C)C(=O)C3CCCO3)s2)cn1 (stereo not shown) | 2.91
O=[n+]1c2c(n([O-])c3cc(F)c(F)cc31)CCCC2 | 10.2
COc1cccc(Nc2ccc(C(=O)O)cc2N)c1 | 11.3
O=C(c1cc2ccccc2oc1=O)N1CCN(Cc2ccc3c(c2)OCO3)CC1 | -53.7
CC(C)CCNC(=O)c1cccc(S(=O)(=O)N2CCc3ccccc32)c1 | 2.44
COc1ccccc1N1CC(C(=O)OCc2nc(N)nc(Nc3ccccc3)n2)CC1=O (stereo not shown) | -15.8
CCc1ccc(CN(C)C(=O)c2cc(S(=O)(=O)N3CCN(CC)CC3)ccc2Cl)cc1 | -25.3
COc1ccc(CNC(=O)CCS(=O)(=O)c2ccc(Br)cc2)cc1 | 7.33
Nc1c(N2CCN(c3ccccc3)CC2)c2ccccc2oc1=O | -50.1
CC(C)Cc1ccc(C(C)C(=O)Nc2nccs2)cc1 (stereo not shown) | -1.33
O=C(c1ccc(Oc2cc(Cl)cc(Cl)c2)o1)N1CCCCC1 | -7.03
N#Cc1ccccc1NC(=O)CSc1nnc(-c2ccccc2)n1-c1ccccc1 | 2.09
Cc1ccc(C)c(OCCC(=O)OCC(=O)c2c(N)n(C)c(=O)n(C)c2=O)c1 | -55.5
